{"source": "PubChem BioAssay AID588849", "about": "(Broad Institute, 2011)", "note": "Entries with a potency or affinity are not part of this list. Active and inactive are the calls of the source. No rule for the calls is given here."}
{"molecular_target": "CAAX prenyl protease 2 (Homo sapiens) (UniProt Q9Y256)", "sequence (Q9Y256 whole entry, looked up)": "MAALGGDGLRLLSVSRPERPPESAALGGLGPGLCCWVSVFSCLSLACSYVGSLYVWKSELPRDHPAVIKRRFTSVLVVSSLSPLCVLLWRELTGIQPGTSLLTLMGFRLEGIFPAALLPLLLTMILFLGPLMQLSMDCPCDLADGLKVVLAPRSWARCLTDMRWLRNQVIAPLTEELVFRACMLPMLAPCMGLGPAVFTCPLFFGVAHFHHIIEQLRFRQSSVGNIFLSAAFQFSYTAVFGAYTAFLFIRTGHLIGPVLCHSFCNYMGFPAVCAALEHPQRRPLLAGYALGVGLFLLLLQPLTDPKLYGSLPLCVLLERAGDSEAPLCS", "experiment": "human Rce1 protease inhibitors, dose response, biochemical, yeast membranes, quenched-peptide fluorescence, cherry-pick (AID 588849)", "details": "yeast membrane fractions expressing human Rce1, quenched-peptide fluorescence, 4 h; series mostly up to 10 µM"}
{"smiles": "COC(C[C@@H]1O[C@@H]1C(=O)[C@@H](C)OCc1ccccc1)OC", "outcome": "inactive"}
{"smiles": "COc1cc2c(cc1OC)C(C)N(C(=O)c1cc3c(=O)oc4ccc(C)cc4c3s1)CC2", "note": "(centres undefined)", "outcome": "inactive"}
{"smiles": "Cc1cc(N/N=C/c2ccc(O)c(C)c2O)nc(-c2ccccc2O)n1", "outcome": "inactive"}
{"smiles": "COC(=O)/C=c1\\[nH]c2nnc(C)n2c1=O", "outcome": "inactive"}
{"smiles": "Cc1ccc(C2(COC(=O)C(C)C)CO2)c(OC(=O)C(C)C)c1", "note": "(centres undefined)", "outcome": "inactive"}
{"smiles": "COc1ccc(OC)c(/C=N/c2c(-c3ccc(O)c(OC)c3)nc3ccccn23)c1", "outcome": "inactive"}
{"smiles": "Nc1c(C(=O)NCc2ccccc2)sc2nc(N3CCOCC3)c3c(c12)CCCC3", "outcome": "inactive"}
{"smiles": "COc1cccc(NC(=O)Nc2cccn(Cc3ccc(C)cc3)c2=O)c1", "outcome": "inactive"}
{"smiles": "Cc1cc(C(=O)N/N=C/c2c3ccccc3cc3ccccc23)n[nH]1", "outcome": "inactive"}
{"smiles": "CC1CCN(C(=O)C2CCN(S(=O)(=O)c3ccc(-n4cnnn4)cc3)CC2)CC1", "outcome": "inactive"}
{"smiles": "O=C(NCC1CC1)c1ccc(Nc2nc3ccc(Br)cc3[nH]2)cc1", "outcome": "inactive"}
{"smiles": "Cc1ccc(S(=O)(=O)c2cn(C)c3cc(N4CCOCC4)c(F)cc3c2=O)cc1", "outcome": "inactive"}
{"smiles": "Cc1ccc(-c2nc(SCC(=O)N(C)C3CCS(=O)(=O)C3)[nH]c2-c2ccc(C)cc2)cc1", "note": "(centres undefined)", "outcome": "inactive"}
{"smiles": "CCCN(CCC)CCNC(=O)c1cc2c(-c3ccc(Cl)cc3)nn(C)c2s1", "outcome": "inactive"}
{"smiles": "COCCCNC(=O)c1cc2cc3cc(OC)ccc3nc2o1", "outcome": "inactive"}
{"smiles": "Cc1ccc(-c2c(C(=O)N/N=C/c3cccc(Cl)c3)nnn2-c2nonc2N)cc1", "outcome": "inactive"}
{"smiles": "COc1ccc(Cc2nc3ccc(C(=O)N4CCCC4)cc3o2)cc1", "outcome": "inactive"}
{"smiles": "COc1ccc(S(=O)(=O)NCC2CCCO2)cc1NC(=O)c1ccccc1F", "note": "(centres undefined)", "outcome": "inactive"}
{"smiles": "COCc1c(Br)c(C)[nH]c(=O)c1C#N", "outcome": "inactive"}
{"smiles": "N=c1c2c(ncn1Cc1ccco1)Oc1ccc3ccccc3c1C2c1ccccc1", "note": "(centres undefined)", "outcome": "inactive"}
{"smiles": "Cc1cc(NS(=O)(=O)c2ccccc2)c([N+](=O)[O-])cc1C", "outcome": "inactive"}
{"smiles": "C/C(CC(=O)NCc1ccco1)=N\\NC(=O)c1ccc([N+](=O)[O-])cc1Cl", "outcome": "inactive"}
{"smiles": "Cc1nn(CCC(=O)O)c2nc(-c3cccnc3)cc(C(F)(F)F)c12", "outcome": "inactive"}
{"smiles": "O=C(O)CCC(=O)c1ccc(-c2ccccc2)cc1", "outcome": "inactive"}
{"smiles": "CC(=O)Nc1ccc(Cl)cc1C1COC(=O)C1=N", "note": "(centres undefined)", "outcome": "inactive"}
{"smiles": "CCOC(=O)C1CCCN(C(=O)CCn2nnnc2CN2CCOCC2)C1", "note": "(centres undefined)", "outcome": "inactive"}
{"smiles": "CCCC(=O)N1CCN(c2ccc(NC(=O)c3cc4ccccc4o3)cc2Cl)CC1", "outcome": "inactive"}
{"smiles": "CSc1ccc(C(=O)C2CCCN(C(=O)c3cccnc3SC)C2)cc1", "note": "(centres undefined)", "outcome": "inactive"}
{"smiles": "Cc1ccccc1NS(=O)(=O)c1ccc(C(=O)NCC(c2ccccc2)N(C)C)cc1", "note": "(centres undefined)", "outcome": "inactive"}
{"smiles": "COc1ccc2[nH]c(C(=O)NCCCn3ccnc3)cc2c1", "outcome": "inactive"}
{"smiles": "CCCCCCSc1cc(-c2nc3cc(C)ccn3c2NCCCC)ccc1OC", "outcome": "inactive"}
{"smiles": "CCn1nc(C)cc1C(=O)NC1CC(C)(C)Cc2c1cnn2-c1cccc(F)c1", "note": "(centres undefined)", "outcome": "inactive"}
{"smiles": "COc1ccc(-c2cn3ccccc3n2)cc1[N+](=O)[O-]", "outcome": "inactive"}
{"smiles": "Cc1ccc(C(=O)c2c3ccc(C(F)(F)F)cc3[n+]([O-])n2CCCC(N)=O)cc1", "outcome": "inactive"}
{"smiles": "Cc1cccc(N2C(=O)c3cccc4c(N5CCCCC5)c([N+](=O)[O-])cc(c34)C2=O)c1C", "outcome": "inactive"}
{"smiles": "O=C(c1cnc(Cl)c(Cl)c1)N1CCC(Cc2ccccc2)CC1", "outcome": "inactive"}
{"smiles": "CCCCOc1ccc(Cc2c(COCC)[nH]c(=S)[nH]c2=O)cc1", "outcome": "inactive"}
{"smiles": "CCOc1ccc(-n2c(SCc3ccc([N+](=O)[O-])cc3)nnc2-c2ccc(OC)cc2)cc1", "outcome": "inactive"}
{"smiles": "O=C(CN1CCC(NC(=O)c2ccc(Br)cc2)CC1)NCc1cccs1", "outcome": "inactive"}
